The results in this text go back to publication PMC6212790, “How bacterial xenogeneic silencer rok distinguishes foreign from self DNA in its resident genome”.

Whole data set: some 33,000 sequences, median “e-score” near -0.038, cut for the highest 2% near 0.33. Only a selection was taken, and the highest values are over-represented in it overall.

The experiment addresses T1, GST-Rok-C97-191 (Bacillus subtilis subsp. subtilis str. …, UniProt O34857 97-191).
T1 sequence: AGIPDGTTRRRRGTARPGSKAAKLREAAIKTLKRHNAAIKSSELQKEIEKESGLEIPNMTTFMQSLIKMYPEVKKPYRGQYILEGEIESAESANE
Nature of the experiment: protein binding microarray; Rok is a gene silencer of Bacillus subtilis; high values mean tight binding. The settings on record: protein: recombinant; tags: GST (pTH5325, pDEST15-Magic modified); dsDNA, one strand shown. Put shortly:
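Every oligonucleotide joins a 25-mer constant primer to a 35-mer variable part drawn from a de Bruijn sequence of order 10, so each non-palindromic 8-mer appears at least 32 times and each palindromic 8-mer 16 times. The preference for every 8-mer is reported as a unitless, rank-based enrichment score (E-score). This score spans 0.5 for the most favored 8-mer to −0.5 for the most disfavored.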
On to GAGAGCTC, for which the binding signal is -0.123 E-score.
As for GGCTAGTA, the binding signal is 0.115 E-score.
Regarding ATATCTTA, the binding signal was 0.26 E-score.
In the case of GAATTCAC, the binding signal was 0.074 E-score.
For the sequence AAGGACTG, the binding signal is -0.0637 E-score.
The same measure for CTATATAC: 0.376 E-score.
Consider AACAGTAG, for which the binding signal stood at 0.362 E-score.
The same measure for ATTTTATA: 0.385 E-score; for TAACTCCA: 0.0761 E-score.
The same measure for CACCGGTA: 0.0827 E-score.
On to AACGTCGC, for which the binding signal came out at 0.0434 E-score.
As to TCCATTCA, the binding signal is -0.131 E-score.
Regarding CTATTCTA, the binding signal is 0.287 E-score.
On to CGAACTAG, for which the binding signal is 0.299 E-score.
Turning to AATACGCT, the binding signal came out at -0.133 E-score.
The same measure for AATATGTA: 0.375 E-score; for GTTTTCAA: -0.105 E-score; for GCGCTCTA: 0.0916 E-score.
On to AGGAGACG, for which the binding signal turned out to be -0.19 E-score.
The same measure for AAGTACTT: 0.325 E-score.
The same measure for AATTGCTA: 0.328 E-score; for GAAAGCTC: -0.157 E-score; for ACTACCCA: 0.332 E-score.
The same measure for GCAAACCA: -0.0828 E-score.
Turning to GCCTTCGC, the binding signal was -0.0744 E-score.
The same measure for CACGTATA: 0.228 E-score; for TTAGAAAA: 0.263 E-score; for GTCTACAA: -0.0759 E-score.
The same measure for AGCTACCT: 0.209 E-score; for AATATCTG: 0.2 E-score; for ATAGTGTG: 0.0365 E-score.
Regarding AAATTTGT, the binding signal turned out to be 0.33 E-score.
The same measure for GCCATTTA: -0.19 E-score.
The same measure for CTTTACTC: -0.199 E-score; for AAATCCCA: 0.123 E-score; for CACATTAG: 0.175 E-score.
Take CGGAGACG: the binding signal was -0.133 E-score.
The same measure for AGTCTTGC: 0.0754 E-score; for GATAGTCA: 0.000914 E-score.
As for AAGTACTC, the binding signal was 0.146 E-score.
The same measure for AACTACTG: 0.424 E-score; for ATGTAAAG: 0.164 E-score.
With GACAAGTA, the binding signal is 0.226 E-score.
With ATAATGTA, the binding signal turned out to be 0.405 E-score.
The same measure for ATGTCGCC: -0.0714 E-score; for CTACCATC: 0.421 E-score.
GGTAAATA: the binding signal was 0.318 E-score.
The same measure for ACTATTGC: 0.313 E-score; for CAGGAGCA: -0.151 E-score.
The same measure for AACTAGAT: 0.388 E-score.
The same measure for ATTTTCCC: -0.00582 E-score; for AGTTAAAT: 0.335 E-score.
For GAATTATA, the binding signal is 0.24 E-score.
Consider ATGGAAAG, for which the binding signal was -0.0465 E-score.
The same measure for ACTATAGC: 0.207 E-score.
As for CCTTCTGC, the binding signal worked out at -0.174 E-score.
The same measure for GTACCCAA: -0.0765 E-score; for AACATATC: 0.233 E-score; for AGGACTAG: -0.0267 E-score.
Regarding AACTAAAT, the binding signal was determined as 0.379 E-score.
As for CGTAGGCA, the binding signal is -0.0837 E-score.
For GATATATC, the binding signal is 0.403 E-score.
The same measure for AATGATCA: 0.156 E-score; for AATTACTC: 0.255 E-score.
Consider AGAGAAGG, for which the binding signal is -0.195 E-score.
The same measure for CACTACTG: 0.0489 E-score; for CTTCTAGC: 0.138 E-score.
The same measure for AACTAATA: 0.288 E-score; for ATAGTTCC: 0.143 E-score.
As to GGTATATA, the binding signal came to 0.406 E-score.
On to AACGCAAA, for which the binding signal was -0.043 E-score.
In the case of ACTACTAG, the binding signal came out at 0.361 E-score.
With ATGGTAGA, the binding signal was determined as 0.448 E-score.
The same measure for ACAGATAT: 0.185 E-score.
For the sequence AGCTATTA, the binding signal came to 0.315 E-score.
Turning to GAATATTC, the binding signal is 0.339 E-score.
For the sequence AACTAGAG, the binding signal was found to be 0.0733 E-score.
The same measure for AAAATACG: 0.266 E-score.
The same measure for GTAACCAA: 0.000641 E-score; for AGAATTTG: 0.161 E-score; for GTGCAGTA: 0.196 E-score.
The same measure for CATAGTAG: 0.195 E-score; for AATGTACC: 0.373 E-score; for GGTAACTA: 0.336 E-score.
Turning to GCGGTTCC, the binding signal worked out at -0.143 E-score.
Turning to ATACATAC, the binding signal was determined as 0.338 E-score.
On to GGAAAATA, for which the binding signal turned out to be 0.331 E-score.
Regarding ACTTCCGG, the binding signal was -0.139 E-score.
AGAGGCAA: the binding signal turned out to be -0.195 E-score.
The same measure for TCTAGAAA: 0.205 E-score; for AAGTTGCA: 0.0502 E-score.
Regarding GAAATATA, the binding signal is 0.305 E-score.
The same measure for GATTACAA: 0.134 E-score.
The same measure for ACTAATGC: 0.262 E-score; for ATTTACTA: 0.439 E-score; for GACCTAGC: -0.0362 E-score.
The same measure for CATCTACA: 0.0976 E-score; for ATACTATG: 0.254 E-score.
Regarding CATAGCTA, the binding signal was 0.304 E-score.
The same measure for AGCGTTCC: -0.026 E-score; for AATTACAG: 0.249 E-score.
The same measure for CAGGGATC: -0.151 E-score; for AGTTAAAC: 0.0755 E-score; for GAATTACC: 0.18 E-score.
For the sequence AGGTTCAC, the binding signal was found to be -0.111 E-score.
The same measure for GAGTTCAC: 0.0331 E-score; for ACCTTGGC: -0.158 E-score; for AACTAAGA: 0.223 E-score.
With ATTAATAC, the binding signal was determined as 0.335 E-score.
GGTACTAC: the binding signal was 0.233 E-score.
AGTCCATC: the binding signal amounted to -0.159 E-score.
Regarding TCGGTCAA, the binding signal was 0.044 E-score.
As to ATATACTC, the binding signal is 0.293 E-score.
The same measure for AACTAGAC: 0.193 E-score; for AATAATAC: 0.335 E-score; for GCTGTTTA: 0.0646 E-score.
The same measure for CCTAATAA: -0.00276 E-score; for TGGGACAA: -0.0222 E-score.
The same measure for CCTACAGA: 0.064 E-score; for ATGATATG: 0.226 E-score.
As to ATGATATA, the binding signal stood at 0.386 E-score.
The same measure for ATAAATAC: 0.287 E-score; for ACTACCAA: 0.257 E-score.
On to TCTCCGAA, for which the binding signal turned out to be 0.161 E-score.
With AACTACCA, the binding signal amounted to 0.433 E-score.
In the case of CCCAACTA, the binding signal worked out at 0.257 E-score.
The same measure for ATCTGTAC: 0.0594 E-score.
The same measure for CTGAAGGA: -0.156 E-score; for CTGTAATA: 0.334 E-score.
The same measure for ACAAGCAC: 0.019 E-score.
Turning to CTCCATAA, the binding signal stood at -0.175 E-score.
As for CTAGTAGA, the binding signal was determined as 0.382 E-score.
Turning to AGGTAGAT, the binding signal came to 0.36 E-score.
For the sequence CTGGTCAA, the binding signal was determined as 0.00605 E-score.
The same measure for ATATTTAG: 0.201 E-score; for GGAAACCA: -0.105 E-score.
The same measure for AAAATCTG: 0.00361 E-score; for CAAGCAGA: 0.0345 E-score; for ACGTGGGG: -0.173 E-score.
For AAATGTAG, the binding signal was 0.286 E-score.
The same measure for CTATCGTA: 0.357 E-score; for ACATGTTA: 0.144 E-score; for AGAAGACA: 0.059 E-score.
In the case of CTACATAG, the binding signal was found to be 0.152 E-score.
The same measure for GGCTACTA: 0.0153 E-score; for CTATATTC: 0.274 E-score.
The same measure for ATGTAGAA: 0.38 E-score.
With ATAAGAAG, the binding signal turned out to be 0.0784 E-score.
The same measure for ATTTCTAG: 0.366 E-score; for ACGTGCCT: -0.189 E-score; for ACATATTG: 0.232 E-score.
The same measure for AAAATCTC: 0.242 E-score; for CAGATATA: 0.195 E-score; for AATACTCT: 0.131 E-score.
The same measure for GCAGCAAC: -0.161 E-score; for AACCTCAA: -0.0809 E-score; for TATATCGA: 0.314 E-score.
For AGTCAACT, the binding signal is 0.173 E-score.
With TACAGTCA, the binding signal was 0.144 E-score.
With ATTCAGTC, the binding signal is 0.00215 E-score.
The same measure for CATACATG: 0.171 E-score; for ATTTTTAA: 0.146 E-score; for GTATAAAA: 0.32 E-score.
For GGTTTGGA, the binding signal was -0.0233 E-score.
The same measure for GCTTTCTA: 0.319 E-score.
Take GAGAACCC: the binding signal is -0.104 E-score.
Take ATACTGTA: the binding signal stood at 0.334 E-score.
In the case of ATAGTACA, the binding signal was found to be 0.347 E-score.
The same measure for CCACATAC: 0.16 E-score; for AAATAGGT: 0.314 E-score.
With ATAAATAA, the binding signal is 0.269 E-score.
For the sequence TATCTAGA, the binding signal was determined as 0.159 E-score.
